Source: PubChem BioAssay
Vaccinia mCherry: inhibitors of vaccinia virus infection (mCherry reporter signal); Vaccinia virus mCherry reporter infection, fluorescence; Potency, µM (doses to about 36.5 µM), most hits filed as inhibitors; 310,000 compounds, 0.63% hits; AID 720579; calls by dose curve; tested in A549 cells; note: nearly all actives have a fitted effect of over 35% in size
Pf growth 48h: P. falciparum growth inhibition at 48 hours (one generation). P. falciparum luciferase growth in erythrocytes, 48 h. Potency, µM (doses to about 28.7 µM), hits mostly inhibitors. 310,000 compounds, 5.9% hits. AID 504832
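Luminescence readout; reporter = integrated firefly luciferase in P. falciparum. RBC culture at 2% hematocrit, 0.1% parasitemia final, 37 C/5% CO2; decreased signal taken as growth inhibition.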
NS1 function inh: influenza NS1 inhibition | AID 2326 | 270,000 compounds, 0.4% hits | Potency, µM (doses to about 46.1 µM); calls by dose curve; note: actives are rising curves; nearly all actives have a fitted effect of over 50% in size
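Read-out: OD600 growth recovery of NS1-expressing budding yeast. Cells grown overnight at 30C in -URA glucose medium, washed, resuspended and diluted 1:100 in 2% galactose assay medium, pH 6.0. Same strain lacking NS1 served as positive control.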
Vaccinia Venus: inhibitors of vaccinia virus (Venus reporter); Vaccinia virus Venus reporter expression, fluorescence; Potency, µM (series often up to 36.5 µM), most hits filed as inhibitors; 330,000 compounds, 0.46% hits; AID 720580; calls by dose curve; tested in A549 cells; note: nearly all actives have a fitted effect of over 30% in size
Pf growth 96h: inhibits malaria parasite growth, 96 h; P. falciparum luciferase reporter growth, 96 h; Potency, µM (top dose mostly 28.7 µM), actives largely listed as inhibitors; 320,000 compounds, 6.9% hits; AID 504834
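Delayed-death screen, second-generation endpoint: infected erythrocytes, 2% hematocrit, 0.05% parasitemia final; 96 hours at 37 C, 5% CO2; luciferase detection reagent; luminescence decrease equals reduced growth.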
HCV inh: inhibitors of hepatitis C virus infection. Huh7.5.1 HCVcc-Cre infection, luciferase reporter, 44 h. Potency, µM (series often up to 41.8 µM), usual class: inhibitors. 340,000 compounds, 3.4% hits
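Cells (1,000/well) were plated 4 h before compound, then infected with HCVcc-Cre virus (~0.5 moi). After 44 h further culture, infection was read as luciferase luminescence following a 15 min substrate incubation at room temperature.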
Numbers stand for hits; n = inactive; u = inconclusive; x = no result shown; [ ] = another dose, or the depositor's remark. Shown are actives, neighbours in structure and some others; about 11% of the full set was active somewhere. Unless noted, calls come from the whole dose curve; as a rule, active = well fitted inhibition curve with a large enough effect; inconclusive = small, poorly fitted or top-dose-only effect, or another doubt; inactive = no such curve, though single readings can be large or run the other way.

SMILES	Vaccinia mCherry	Pf growth 48h	NS1 function inh	Vaccinia Venus	Pf growth 96h	HCV inh
CCn1c(C)nc2cc(C(=O)NNS(=O)(=O)c3ccc(C)c(C)c3)ccc21	x	n	n	n	x	n
O=C(CCCN1CCC(NC(=O)c2ccccc2)CC1)c1ccc(Cl)cc1	x	u	n	x	n	n
O=C(Nc1cccc2ncccc12)c1cccc(Br)c1	n	n	n	n	u	n
O=C(/C=C/c1ccc(F)cc1)c1ccccc1Br	u	n	n	28.2µM	u	u
COc1ccc(OC)c(C2=NOC(C(=O)NCc3cccs3)C2)c1 (stereo not drawn)	n	n	x	u	0.37µM	n
COc1cc(CNCCc2ccc(S(N)(=O)=O)cc2)ccc1OCc1ccc(Cl)cc1	x	8.3µM	n	x	6.6µM	4.5µM
Cc1nc2ccc(N)cc2c(=O)n1Cc1ccc(Cl)cc1	n	n	n	n	n	n
O=C(N/N=C/c1ccco1)c1ccccc1OCc1ccc(Br)cc1	n	n	n	n	13µM	u
CCCn1c2c(c(O)c(C(=O)NC)c1=O)CCCC2	x	n	n	n	u	u
Cc1ccc(CSC2=Nc3ccccc3C3=NC(CC(=O)NCc4cccs4)C(=O)N23)cc1 (stereo not drawn)	n	x	x	n	x	x
CC(C)(C)OC(=O)COc1cc(OCC(=O)OC(C)(C)C)c2c(=O)cc(-c3ccccc3)oc2c1	u	u	n	11µM	u	10µM
COC(=O)COC(=O)CC(CC(N)=O)c1ccccc1 (stereo not drawn)	x	n	n	x	9.3µM	n
CCOC(=O)c1c(CN2CCN(C)CC2)n(-c2ccccc2)c2cc(Br)c(O)cc12	x	u	n	x	u	14µM
Cc1cc(NS(=O)(=O)c2ccc(NC(=O)c3ccccc3F)cc2)nc(C)n1	n	x	x	n	x	x
COc1ccccc1N1CCN(Cc2ccc(C(=O)O)cc2)CC1	n	n	n	n	n	n
COc1ccc(Br)cc1C(=O)Nc1cccc2ncccc12	x	n	n	x	n	10µM
COCCN1C2=C(C(=O)CC(C)(C)C2)C(c2ccc(O)c(OC)c2)C2=C1CC(C)(C)CC2=O	x	n	n	x	n	n
CN(C)CCCN(C(=O)c1ccc(S(=O)(=O)N2CCOCC2)cc1)c1nc2cc3c(cc2s1)OCO3	x	u	n	x	n	n
CCOc1ccc(N(CC(=O)NC2CCCC2)C(=O)c2ccc(C)s2)cc1	n	n	n	n	n	u
COc1ccccc1CN1CCC(CNS(=O)(=O)c2cc(-c3cc(C)no3)ccc2C)CC1	x	4.7µM	n	x	n	u
CCOc1ccc(NC(=O)CSc2nnnn2C2CC2)cc1S(=O)(=O)N1CCCC1	x	u	x	x	15µM	n
O=S(=O)(c1ccccc1)N1CCCc2ccccc21	x	n	n	x	n	x
Cc1ncc2c(c1CNC(=O)c1cncs1)CCN(C(=O)c1ccsc1)C2	n	x	x	n	x	x
CC(=O)c1ccc(C(=O)N2CCCC(c3nc(SCc4ccccn4)ncc3C)C2)cc1 (stereo not drawn)	n	x	x	n	x	x
COc1ccc(C2c3ccc4ccccc4c3Oc3ncn(CCCO)c(=N)c32)cc1OC (stereo not drawn)	n[7.34 µM]	u	n	n[7.34 µM]	1.85µM	12.6µM
SMILES	Vaccinia mCherry	Pf growth 48h	NS1 function inh	Vaccinia Venus	Pf growth 96h	HCV inh
O=c1c2ccccc2c(C=NCCCN2CCOCC2)c(O)n1Cc1ccc2c(c1)OCO2	n	u	x	n	u	n
COc1ccc(CNCCc2ccc(Cl)cc2Cl)cc1	n	n	n	n	5.9µM	n
CCOc1ccc(Br)cc1C(=O)N/N=C/c1c[nH]c2ccccc12	x	u	n	x	n	13µM
C/C(=N\NC(=O)c1ccc(CN2CCOCC2)cc1)c1ccc([N+](=O)[O-])cc1	n	n	x	n	n	11.2µM
Cc1cc(C)nc(SCC(=O)N/N=C/c2ccc3c(c2)OCO3)n1	n	n	n	n	n	x
CCOc1ccc(S(=O)(=O)N(CC(=O)Nc2cccnc2)c2ccccc2)cc1	n	x	x	n	x	x
COc1ccc([C@]23Cc4cc(OC)c(OC)cc4C(O2)c2c(cc(C)n(Cc4ccccc4)c2=O)O3)cc1	x	u	n	x	1.51µM	x
O=C(O)CCSc1nc2ccccc2n1-c1ccccc1	n	x	n	n	n	n
CCN(CC)c1ccc(C(=O)N2CCC(c3c[nH]c4ccccc34)(c3c[nH]c4ccccc34)CC2)cc1	n	x	x	n	x	x
CCCn1nnc(NC(=O)c2ccc(-c3cc(Cl)ccc3Cl)o2)n1	n	n	x	n	n	u
CC/C(=C\C1CCCCC1)C(NP(=O)(c1ccccc1)c1ccccc1)c1ccccc1 (stereo not drawn)	n	9.3µM	n	u	6.6µM	n[8.37 µM]
Brc1ccc(OCc2ccccc2)c(CNCc2ccncc2)c1	x	9.3µM	n	x	0.41µM	10µM
COc1ccc(NC(=O)CN(C)C(=O)c2oc3ccccc3c2C)cc1	n	u	x	n	3.7µM	n
CCOC(=O)[C@H]1[C@H]2COc3ccc(Br)cc3[C@@H]2N2C(=O)c3cc(Br)ccc3NC(=O)[C@@]12C	n	u	x	u	8.3µM	u
CCOc1cc(N2CCOCC2)c(OCC)cc1NC(=O)c1c(-c2ccccc2Cl)noc1C	n	5.9µM	x	n	u	u
Cc1cccc2cc(CN(Cc3nnnn3C3CCCCC3)C3CCCC3)c3nnnn3c12	x	12µM	n	x	x	u
COc1cc2c(cc1OC)[C@@H]1O[C@](c3ccsc3)(C2)Oc2cc(C)n(-c3ccccc3)c(=O)c21	x	n[5.75 µM]	n	x	1.5µM	x
Nc1ccc2ccc3cccc[n+]3c2c1	n	0.415µM	n	n	u	7.08µM
COc1ccccc1CNC(=O)C(CC(C)C)NS(=O)(=O)c1ccc2c(c1)oc(=O)n2C (stereo not drawn)	n	x	n	n	n	n
O=C(Nc1cccc(S(=O)(=O)N2CCCCC2)c1)c1ccc2c(=O)n3c(nc2c1)CCCCC3	n	u	u	u	13µM	6.3µM
O=C(CCl)N(c1ccccc1)C1CCS(=O)(=O)C1 (stereo not drawn)	10µM	12µM	n	11µM	u	22µM
COC(=O)c1cc2oc3ccccc3c2n1Cc1cc(C)ccc1C	n	x	x	n	x	x
COc1ccc2nc(NCc3cccnc3)sc2c1	x	n	n	x	u	n
CCCCn1c(N)c(N(CCOC)C(=O)C2CCN(S(=O)(=O)c3ccccc3)CC2)c(=O)[nH]c1=O	n	n	x	n	n	n
Cn1c(=O)c2c(ncn2Cc2ccc(Cl)c(Cl)c2)n(C)c1=O	x	n	n	x	n	u
COc1cc2cnc(-c3ccccc3)c(-c3ccc([N+](=O)[O-])cc3)c2cc1OC	n	n	x	n	u	n
CC(=O)c1c(O)cc(O)c(C(C)=O)c1O	n	10.4µM	n	n	n	3.55µM
